Experimental data as given in PubChem BioAssay (NCATS).
Records with an inconclusive call do not appear. Unmarked numbers belong to inactive results. Calls follow the shape of the full dose curve.

Experiment: Cell Viability - HepG2 (AID 433);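 also: cells exposed to compound for 40 hours; potency for ATP loss meaning cytotoxicity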
Conditions: qHTS
In short: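 Cytotoxicity read as ATP loss (CellTiter-Glo luminescence) after 40 hr compound exposure of HepG2, 1500 cells/well, 37 °C. AC50 by Hill equation; 0% set by DMSO, 100% inhibition by 100 uM tamoxifen.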
Potency is read from the fitted curve at half-maximal effect.

| SMILES | Potency |
| --- | --- |
| CCCCCCc1ccc(-c2ccc(C#N)cc2)cc1 | > 92 µM |
| Nc1cnn([C@@H]2O[C@H](CO)[C@@H](O)[C@H]2O)c(=O)n1 | > 92 µM |
| CCCCCCCCOc1ccc(C(=O)O)cc1 | > 92 µM |
| Oc1c(Cl)cc(Cl)c(Cl)c1Cl | > 92 µM |
| CC(C)OCC1CO1 (stereo not drawn) | > 92 µM |
| C/C(Cl)=C/CCl | > 92 µM |
| CCCCNCC | > 92 µM |
| O=c1[nH]ncc2ccccc12 | > 92 µM |
| c1ccc(COCc2ccccc2)cc1 | > 92 µM |
| O=[N+]([O-])c1cccc(I)c1 | > 92 µM |
| c1ccc2c(c1)ccc1ccccc12 | > 92 µM |
| Nc1ccc(N=Nc2ccccc2)c(N)c1 | > 92 µM |
| Cc1ccc(C(=O)O)cc1[N+](=O)[O-] | > 92 µM |
| COc1ccc([N+](=O)[O-])cc1N | > 92 µM |
| OCC(CO)(CBr)CBr | > 92 µM |
| Nc1cc(C(=O)O)c(O)c(S(=O)(=O)O)c1 | > 92 µM |
| Oc1ccc2c(c1)OCO2 | > 92 µM |
| c1ccncc1 | > 92 µM |
| CC(=O)OC1CC(C)OC(C)O1 (stereo not drawn) | > 92 µM |

| SMILES | Potency |
| --- | --- |
| O=C(OCc1ccccc1)c1ccccc1O | > 92 µM |
| C/C=C/C=C/C=O | > 92 µM |
| CCN(CC)c1ccc2c(C)cc(=O)oc2c1 | > 92 µM |
| c1c[nH]cn1 | > 92 µM |
| c1ccc(SCCSc2ccccc2)cc1 | > 92 µM |
| O=C(O)/C=C/c1ccc(/C=C/C(=O)O)cc1 | > 92 µM |
| CCCCOC(=O)COc1ccc(Cl)cc1Cl | > 92 µM |
| CC(=O)OC(C(=O)c1ccccc1)c1ccccc1 (stereo not drawn) | > 92 µM |
| CCCCCCN | > 92 µM |
| CC(=O)Nc1cccc(C)c1 | > 92 µM |
| CCC(Cl)CC(Cl)C(Cl)C(Cl)C(Cl)C(C)Cl (stereo not drawn) | > 92 µM |
| COc1ccc(C)cc1N | > 92 µM |
| CCc1ccc(C(c2ccc(CC)cc2)C(Cl)Cl)cc1 | > 92 µM |
| O=[N+]([O-])c1ccccc1Nc1ccccc1 | > 92 µM |
| C=CC1CO1 (stereo not drawn) | > 92 µM |
| COc1cc(-c2ccc(N=C=O)c(OC)c2)ccc1N=C=O | > 92 µM |
| CCOC(=O)C1OC1c1ccccc1 (stereo not drawn) | > 92 µM |
| COc1ccc(C(=O)Nc2ccccc2)cc1[N+](=O)[O-] | > 92 µM |

Experiment: Cell Viability - MRC5 (AID 434);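 also: cells exposed to compound for 40 hours at 37 °C; potency reflects cytotoxicity seen as loss of intracellular ATP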
Conditions: MRC5 lung fibroblast viability, qHTS
In short: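 ATP luminescence read-out (CellTiter-Glo, 20 min RT) after 40 hr, 37 °C compound exposure of 1500 MRC5 cells/well. Data normalized to DMSO (basal) and 100 uM tamoxifen (100% inhibition); AC50 from standard Hill equation.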

| SMILES | Potency |
| --- | --- |
| CCCCCCc1ccc(-c2ccc(C#N)cc2)cc1 | > 92 µM |
| Nc1cnn([C@@H]2O[C@H](CO)[C@@H](O)[C@H]2O)c(=O)n1 | > 92 µM |
| CCCCCCCCOc1ccc(C(=O)O)cc1 | > 92 µM |
| Oc1c(Cl)cc(Cl)c(Cl)c1Cl | > 92 µM |
| CC(C)OCC1CO1 (stereo not drawn) | > 92 µM |
| C/C(Cl)=C/CCl | > 92 µM |
| CCCCNCC | > 92 µM |
| c1ccc(COCc2ccccc2)cc1 | > 92 µM |
| O=[N+]([O-])c1cccc(I)c1 | > 92 µM |
| Nc1ccc2c(c1)C(=O)c1ccccc1C2=O | > 92 µM |
| c1ccc2c(c1)ccc1ccccc12 | > 92 µM |
| Cc1ccc(C(=O)O)cc1[N+](=O)[O-] | > 92 µM |
| OCC(CO)(CBr)CBr | > 92 µM |
| Oc1ccc2c(c1)OCO2 | > 92 µM |
| c1ccncc1 | > 92 µM |
| CC(=O)OC1CC(C)OC(C)O1 (stereo not drawn) | > 92 µM |
| C/C=C/C=C/C=O | > 92 µM |
| CCN(CC)c1ccc2c(C)cc(=O)oc2c1 | > 92 µM |
| c1ccc(SCCSc2ccccc2)cc1 | > 92 µM |
| CCCCCCN | > 92 µM |
| CC(=O)Nc1cccc(C)c1 | > 92 µM |
| CCC(Cl)CC(Cl)C(Cl)C(Cl)C(Cl)C(C)Cl (stereo not drawn) | > 92 µM |
| CCc1ccc(C(c2ccc(CC)cc2)C(Cl)Cl)cc1 | > 92 µM |
| C[C@@H]1CC2(OC(O)[C@]3(C)O[C@H]23)O[C@H]2C[C@@]3(C)[C@@H]4CC[C@H]5C(C)(C)C(O[C@@H]6OC[C@@H](O)[C@H](O)[C@H]6O)CC[C@@]56C[C@@]46CC[C@]3(C)[C@@H]12 (stereo partly drawn) | > 92 µM |
| C=CC1CO1 (stereo not drawn) | > 92 µM |
| COc1ccc(C(=O)Nc2ccccc2)cc1[N+](=O)[O-] | > 92 µM |

Experiment: Cell Viability - SK-N-SH (AID 435)
Conditions: SK-N-SH neuroblastoma cell viability qHTS
In short: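 qHTS cytotoxicity: CellTiter-Glo ATP luminescence after 40 h compound exposure of human neuroblastoma SK-N-SH cells at 37 °C. AC50 derived by Hill-equation fitting, with DMSO as basal and 100 uM tamoxifen as full inhibition.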

| SMILES | Potency |
| --- | --- |
| Nc1cnn([C@@H]2O[C@H](CO)[C@@H](O)[C@H]2O)c(=O)n1 | > 92 µM |
| CCCCCCCCOc1ccc(C(=O)O)cc1 | > 92 µM |
| CC(C)OCC1CO1 (stereo not drawn) | > 92 µM |
| O=c1[nH]ncc2ccccc12 | > 92 µM |
| c1ccc(COCc2ccccc2)cc1 | > 92 µM |
| c1ccc2c(c1)ccc1ccccc12 | > 92 µM |
| Cc1ccc(C(=O)O)cc1[N+](=O)[O-] | > 92 µM |
| OCC(CO)(CBr)CBr | > 92 µM |
| Oc1ccc2c(c1)OCO2 | > 92 µM |
| CC(=O)OC1CC(C)OC(C)O1 (stereo not drawn) | > 92 µM |
| O=C(OCc1ccccc1)c1ccccc1O | > 92 µM |
| CCN(CC)c1ccc2c(C)cc(=O)oc2c1 | > 92 µM |
| c1ccc(SCCSc2ccccc2)cc1 | > 92 µM |
| O=C(O)/C=C/c1ccc(/C=C/C(=O)O)cc1 | > 92 µM |
| CCC(Cl)CC(Cl)C(Cl)C(Cl)C(Cl)C(C)Cl (stereo not drawn) | > 92 µM |
| CCc1ccc(C(c2ccc(CC)cc2)C(Cl)Cl)cc1 | > 92 µM |
| O=[N+]([O-])c1ccccc1Nc1ccccc1 | > 92 µM |
| C=CC1CO1 (stereo not drawn) | > 92 µM |
| COc1cc(-c2ccc(N=C=O)c(OC)c2)ccc1N=C=O | > 92 µM |
| COc1ccc(C(=O)Nc2ccccc2)cc1[N+](=O)[O-] | > 92 µM |
